Paper PMC7862700, “An all-to-all approach to the identification of sequence-specific readers for epigenetic DNA modifications on cytosine”

How the values were obtained:
Experiment in all cases: DAPPL (digital affinity profiling via proximity ligation, sequencing); 10 mM Tris-HCl pH 7.5, 50 mM NaCl, 1 mM DTT, 4% glycerol, room temperature, 30 min; GST-TFs on glutathione beads, 16-mer random dsDNA library, 0.1% formaldehyde crosslink after washing; high values mean tight binding
Details in all cases: protein: recombinant; tags: N-terminal GST; dsDNA, one strand shown
ERF = molecular target: T1, ERF (Homo sapiens, UniProt P50548 1-548)
T1 sequence: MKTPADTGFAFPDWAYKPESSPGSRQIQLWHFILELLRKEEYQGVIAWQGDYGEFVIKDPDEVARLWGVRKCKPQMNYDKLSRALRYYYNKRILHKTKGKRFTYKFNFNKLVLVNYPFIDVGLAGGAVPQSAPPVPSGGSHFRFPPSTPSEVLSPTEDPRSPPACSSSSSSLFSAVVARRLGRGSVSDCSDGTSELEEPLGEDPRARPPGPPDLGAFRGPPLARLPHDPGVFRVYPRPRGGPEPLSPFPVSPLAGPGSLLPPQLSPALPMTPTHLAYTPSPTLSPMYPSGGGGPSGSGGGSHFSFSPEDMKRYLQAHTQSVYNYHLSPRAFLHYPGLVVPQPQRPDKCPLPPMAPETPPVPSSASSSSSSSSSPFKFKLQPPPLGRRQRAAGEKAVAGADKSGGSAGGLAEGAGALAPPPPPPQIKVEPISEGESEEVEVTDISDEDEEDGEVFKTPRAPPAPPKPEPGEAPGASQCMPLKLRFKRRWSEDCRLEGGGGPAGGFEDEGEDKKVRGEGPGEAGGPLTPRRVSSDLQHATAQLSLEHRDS
In short: (§1)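 Human transcription factors fused to GST were expressed in yeast, captured on glutathione beads, given DNA barcodes and pooled with a GST-only negative control. Pools were incubated with 200 nmole of a 16-mer random double-stranded DNA library in Tris/NaCl/DTT/glycerol buffer at room temperature for 30 min. They were then washed, crosslinked with 0.1% formaldehyde, proximity-ligated (BsaI/T4 ligase, 1 h, 37 °C), PCR-amplified and sequenced on an Illumina NextSeq500. Binding signal is each 6-mer's read frequency for a factor divided by its frequency for the GST control.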

ETV3L = molecular target: T2, ETV3L (Homo sapiens, UniProt Q6ZN32 1-361)
T2 sequence: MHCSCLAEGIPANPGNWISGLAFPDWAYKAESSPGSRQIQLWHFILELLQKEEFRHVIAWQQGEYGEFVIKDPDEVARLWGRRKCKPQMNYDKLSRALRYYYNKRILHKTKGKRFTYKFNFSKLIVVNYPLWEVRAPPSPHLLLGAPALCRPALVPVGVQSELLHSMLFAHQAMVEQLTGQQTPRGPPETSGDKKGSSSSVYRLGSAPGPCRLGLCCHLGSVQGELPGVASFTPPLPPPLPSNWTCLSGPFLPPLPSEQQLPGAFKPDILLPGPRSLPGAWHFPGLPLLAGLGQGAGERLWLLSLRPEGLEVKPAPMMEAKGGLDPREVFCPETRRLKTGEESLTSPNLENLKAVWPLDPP
In short: as §1

ETS2 = molecular target: T3, ETS2 (Homo sapiens, UniProt P15036 1-469)
T3 sequence: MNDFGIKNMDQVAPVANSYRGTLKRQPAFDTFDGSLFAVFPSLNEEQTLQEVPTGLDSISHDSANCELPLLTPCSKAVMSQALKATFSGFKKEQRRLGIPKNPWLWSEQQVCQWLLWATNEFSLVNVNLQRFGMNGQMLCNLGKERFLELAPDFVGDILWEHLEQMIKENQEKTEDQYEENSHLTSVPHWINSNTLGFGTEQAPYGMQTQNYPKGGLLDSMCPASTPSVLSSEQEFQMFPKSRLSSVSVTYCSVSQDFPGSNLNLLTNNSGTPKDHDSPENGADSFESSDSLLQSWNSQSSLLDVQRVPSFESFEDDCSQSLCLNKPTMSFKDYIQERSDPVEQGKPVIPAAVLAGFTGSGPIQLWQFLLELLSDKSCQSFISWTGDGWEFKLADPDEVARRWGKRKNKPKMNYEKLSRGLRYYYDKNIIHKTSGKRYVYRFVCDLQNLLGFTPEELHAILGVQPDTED
In short: as §1

SPDEF = molecular target: T4, SPDEF (Homo sapiens, UniProt O95238 1-335)
T4 sequence: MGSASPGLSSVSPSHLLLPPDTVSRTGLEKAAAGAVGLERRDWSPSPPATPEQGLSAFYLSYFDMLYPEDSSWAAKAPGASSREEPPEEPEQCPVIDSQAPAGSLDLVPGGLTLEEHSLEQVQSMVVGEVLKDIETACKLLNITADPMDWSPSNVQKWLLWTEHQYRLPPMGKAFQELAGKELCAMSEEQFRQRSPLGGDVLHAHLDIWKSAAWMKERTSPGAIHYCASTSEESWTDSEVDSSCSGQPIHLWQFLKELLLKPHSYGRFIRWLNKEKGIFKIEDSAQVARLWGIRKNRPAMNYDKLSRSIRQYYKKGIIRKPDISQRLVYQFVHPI
In short: as §1

ETV7 = molecular target: T5, ETV7 (Homo sapiens, UniProt Q9Y603 1-341)
T5 sequence: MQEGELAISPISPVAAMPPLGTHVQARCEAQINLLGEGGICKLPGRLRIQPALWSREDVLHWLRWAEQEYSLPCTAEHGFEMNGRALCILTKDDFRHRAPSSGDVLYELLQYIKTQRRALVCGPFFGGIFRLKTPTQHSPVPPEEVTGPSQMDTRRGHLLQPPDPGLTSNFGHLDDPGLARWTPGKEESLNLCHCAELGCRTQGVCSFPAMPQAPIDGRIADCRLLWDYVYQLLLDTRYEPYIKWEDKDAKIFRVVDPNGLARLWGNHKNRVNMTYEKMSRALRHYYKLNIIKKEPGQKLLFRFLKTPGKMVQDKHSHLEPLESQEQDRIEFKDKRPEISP
In short: as §1

ELF5 = molecular target: T6, ELF5 (Homo sapiens, UniProt Q9UKW6-2 1-255)
T6 sequence: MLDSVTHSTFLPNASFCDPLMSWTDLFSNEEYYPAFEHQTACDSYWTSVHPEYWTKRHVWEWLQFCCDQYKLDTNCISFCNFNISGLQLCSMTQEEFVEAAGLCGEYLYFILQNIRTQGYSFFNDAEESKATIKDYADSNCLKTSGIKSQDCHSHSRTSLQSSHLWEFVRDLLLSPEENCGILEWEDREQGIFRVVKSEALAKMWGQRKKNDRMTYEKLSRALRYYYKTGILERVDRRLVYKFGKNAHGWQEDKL
In short: as §1

ETV3 = molecular target: T7, ETV3 (Homo sapiens, UniProt P41162-2 1-143)
T7 sequence: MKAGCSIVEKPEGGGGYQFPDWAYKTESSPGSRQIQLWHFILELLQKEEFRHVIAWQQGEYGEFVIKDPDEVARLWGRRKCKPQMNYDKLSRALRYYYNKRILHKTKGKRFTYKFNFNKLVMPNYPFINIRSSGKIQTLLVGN
In short: as §1

ETV6 = ETV6 (Homo sapiens, UniProt P41212 1-452)
In short: as §1

ETV6, sequence (P41212 whole entry): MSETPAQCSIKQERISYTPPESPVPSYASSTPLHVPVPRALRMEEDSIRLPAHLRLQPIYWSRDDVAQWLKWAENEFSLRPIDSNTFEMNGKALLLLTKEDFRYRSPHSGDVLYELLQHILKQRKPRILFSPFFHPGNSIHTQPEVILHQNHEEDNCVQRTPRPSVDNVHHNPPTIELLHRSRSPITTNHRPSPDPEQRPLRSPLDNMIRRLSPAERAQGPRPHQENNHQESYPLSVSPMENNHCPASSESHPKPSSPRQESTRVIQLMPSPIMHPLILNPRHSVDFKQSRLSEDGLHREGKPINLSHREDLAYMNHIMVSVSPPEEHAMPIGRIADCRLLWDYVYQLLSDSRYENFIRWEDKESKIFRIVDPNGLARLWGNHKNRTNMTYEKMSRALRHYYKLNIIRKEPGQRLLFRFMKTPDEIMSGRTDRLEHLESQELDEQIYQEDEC

| Sequence | binding signal (ERF) | binding signal (ETV3L) | binding signal (ETS2) | binding signal (SPDEF) | binding signal (ETV7) | binding signal (ELF5) | binding signal (ETV3) | binding signal (ETV6) |
| --- | --- | --- | --- | --- | --- | --- | --- | --- |
| GGCCTA | 1.19 fold enrichment (6-mer frequency, TF over GST control) | 1.15 fold enrichment (6-mer frequency, TF over GST control) | 1.19 fold enrichment (6-mer frequency, TF over GST control) | 1.29 fold enrichment (6-mer frequency, TF over GST control) | 1.26 fold enrichment (6-mer frequency, TF over GST control) | 1.13 fold enrichment (6-mer frequency, TF over GST control) | 1.3 fold enrichment (6-mer frequency, TF over GST control) | 1.17 fold enrichment (6-mer frequency, TF over GST control) |
| CGTCTA | 1.29 fold enrichment (6-mer frequency, TF over GST control) | 1.4 fold enrichment (6-mer frequency, TF over GST control) | 1.29 fold enrichment (6-mer frequency, TF over GST control) | 1.26 fold enrichment (6-mer frequency, TF over GST control) | 1.28 fold enrichment (6-mer frequency, TF over GST control) | 1.17 fold enrichment (6-mer frequency, TF over GST control) | 1.26 fold enrichment (6-mer frequency, TF over GST control) | 1.26 fold enrichment (6-mer frequency, TF over GST control) |
| GGGCTC | 1.28 fold enrichment (6-mer frequency, TF over GST control) | 1.32 fold enrichment (6-mer frequency, TF over GST control) | 1.14 fold enrichment (6-mer frequency, TF over GST control) | 1.09 fold enrichment (6-mer frequency, TF over GST control) | 1.18 fold enrichment (6-mer frequency, TF over GST control) | 1.12 fold enrichment (6-mer frequency, TF over GST control) | 1.22 fold enrichment (6-mer frequency, TF over GST control) | 1.19 fold enrichment (6-mer frequency, TF over GST control) |
| ACTGAA | 1.13 fold enrichment (6-mer frequency, TF over GST control) | 1.1 fold enrichment (6-mer frequency, TF over GST control) | 1.23 fold enrichment (6-mer frequency, TF over GST control) | 1.21 fold enrichment (6-mer frequency, TF over GST control) | 1.06 fold enrichment (6-mer frequency, TF over GST control) | 1.11 fold enrichment (6-mer frequency, TF over GST control) | 1.21 fold enrichment (6-mer frequency, TF over GST control) | 1.17 fold enrichment (6-mer frequency, TF over GST control) |
| ATCTCA | 1.07 fold enrichment (6-mer frequency, TF over GST control) | 1.13 fold enrichment (6-mer frequency, TF over GST control) | 1.14 fold enrichment (6-mer frequency, TF over GST control) | 1.07 fold enrichment (6-mer frequency, TF over GST control) | 1.15 fold enrichment (6-mer frequency, TF over GST control) | 1.09 fold enrichment (6-mer frequency, TF over GST control) | 1.13 fold enrichment (6-mer frequency, TF over GST control) | 1.11 fold enrichment (6-mer frequency, TF over GST control) |
| TTCGCA | 1.46 fold enrichment (6-mer frequency, TF over GST control) | 1.32 fold enrichment (6-mer frequency, TF over GST control) | 1.18 fold enrichment (6-mer frequency, TF over GST control) | 1.31 fold enrichment (6-mer frequency, TF over GST control) | 1.26 fold enrichment (6-mer frequency, TF over GST control) | 1.27 fold enrichment (6-mer frequency, TF over GST control) | 1.34 fold enrichment (6-mer frequency, TF over GST control) | 1.22 fold enrichment (6-mer frequency, TF over GST control) |
| AAAAAC | 1.22 fold enrichment (6-mer frequency, TF over GST control) | 1.25 fold enrichment (6-mer frequency, TF over GST control) | 1.29 fold enrichment (6-mer frequency, TF over GST control) | 1.23 fold enrichment (6-mer frequency, TF over GST control) | 1.29 fold enrichment (6-mer frequency, TF over GST control) | 1.3 fold enrichment (6-mer frequency, TF over GST control) | 1.2 fold enrichment (6-mer frequency, TF over GST control) | 1.26 fold enrichment (6-mer frequency, TF over GST control) |
| CGGATG | 1.39 fold enrichment (6-mer frequency, TF over GST control) | 1.62 fold enrichment (6-mer frequency, TF over GST control) | 1.83 fold enrichment (6-mer frequency, TF over GST control) | 3.14 fold enrichment (6-mer frequency, TF over GST control) | 1.41 fold enrichment (6-mer frequency, TF over GST control) | 1.75 fold enrichment (6-mer frequency, TF over GST control) | 1.75 fold enrichment (6-mer frequency, TF over GST control) | 1.5 fold enrichment (6-mer frequency, TF over GST control) |
| GCAACT | 1.07 fold enrichment (6-mer frequency, TF over GST control) | 1.17 fold enrichment (6-mer frequency, TF over GST control) | 1.16 fold enrichment (6-mer frequency, TF over GST control) | 1.11 fold enrichment (6-mer frequency, TF over GST control) | 1.2 fold enrichment (6-mer frequency, TF over GST control) | 1.18 fold enrichment (6-mer frequency, TF over GST control) | 1.16 fold enrichment (6-mer frequency, TF over GST control) | 1.24 fold enrichment (6-mer frequency, TF over GST control) |
